Experimental data reported in article PMC4336329 (PLoS ONE, 2015).
Out of some 310,000 compounds screened, about 14,000 (4.5%) showed an effect of 50% or more. Effects have a minus sign here. What follows is part of a selection rich in strong results, with near analogues and random picks from the rest.

biological target: human ether-à-go-go-related gene (hERG) potassium channel (human, UniProt Q12809); assay: primary screen, population patch clamp on CHO cells stably expressing hERG; higher = less effect of the substance
Sequence (Q12809 whole entry, looked up): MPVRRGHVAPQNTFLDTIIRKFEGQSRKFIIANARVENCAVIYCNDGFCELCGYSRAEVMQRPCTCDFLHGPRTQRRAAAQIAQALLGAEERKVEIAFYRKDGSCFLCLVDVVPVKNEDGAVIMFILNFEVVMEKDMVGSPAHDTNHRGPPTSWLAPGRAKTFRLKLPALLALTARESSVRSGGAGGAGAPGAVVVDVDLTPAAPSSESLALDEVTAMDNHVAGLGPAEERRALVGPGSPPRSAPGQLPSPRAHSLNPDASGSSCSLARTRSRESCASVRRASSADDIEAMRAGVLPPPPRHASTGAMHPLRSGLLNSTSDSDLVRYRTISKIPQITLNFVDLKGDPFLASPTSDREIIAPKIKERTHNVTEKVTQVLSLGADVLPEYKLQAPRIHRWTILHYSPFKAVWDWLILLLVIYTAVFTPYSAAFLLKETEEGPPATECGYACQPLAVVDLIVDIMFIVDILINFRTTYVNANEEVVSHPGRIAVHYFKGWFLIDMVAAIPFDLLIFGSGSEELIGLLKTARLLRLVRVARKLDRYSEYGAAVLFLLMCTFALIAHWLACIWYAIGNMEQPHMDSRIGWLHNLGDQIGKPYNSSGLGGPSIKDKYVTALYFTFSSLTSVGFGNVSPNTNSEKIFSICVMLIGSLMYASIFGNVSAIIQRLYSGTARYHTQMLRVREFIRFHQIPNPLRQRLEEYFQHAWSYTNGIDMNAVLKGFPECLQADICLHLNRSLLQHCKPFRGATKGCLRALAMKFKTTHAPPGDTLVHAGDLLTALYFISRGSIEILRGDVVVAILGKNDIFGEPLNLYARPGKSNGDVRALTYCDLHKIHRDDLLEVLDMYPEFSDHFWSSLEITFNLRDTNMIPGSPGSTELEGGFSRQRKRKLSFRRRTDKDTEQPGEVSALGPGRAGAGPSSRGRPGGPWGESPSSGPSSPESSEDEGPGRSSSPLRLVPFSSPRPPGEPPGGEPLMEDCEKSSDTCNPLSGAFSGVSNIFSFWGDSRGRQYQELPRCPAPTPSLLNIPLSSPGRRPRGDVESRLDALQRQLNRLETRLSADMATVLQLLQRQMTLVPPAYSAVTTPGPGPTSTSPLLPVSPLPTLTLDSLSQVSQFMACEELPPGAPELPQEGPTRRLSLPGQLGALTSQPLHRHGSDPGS
Procedure: Briefly, Chinese hamster ovary (CHO) cells stably expressing the hERG channel were dislodged from tissue culture flasks and dispensed into PPC plates. […] During the recording, background leak currents were estimated by a 100 ms step to -80 mV from an initial holding potential of -70 mV and subtracted from the subsequent current measurement. The campaign was conducted in two phases using slight differences in recording protocol. In the first phase, the initial voltage pulse used a 100 ms step to -30 mV from a holding potential of -70 mV, a 2 s conditioning step to +25 mV, and a 2 s test step to -30 mV. During the second phase of the screen, the potential during the conditioning step was raised to +45 mV. In both phases of the campaign, a secondary voltage pulse was applied using the same parameters as the second phase initial pulse. The initial and secondary pulses were applied in the absence of compound, and upon application of 1 μM and 10 μM test concentrations. […]
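Further: peak tail current of the secondary pulse compared with the same well before compound.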

SMILES | hERG current change (%, negative = inhibition) at 10uM
CN(C)c1cc[n+](CC(=O)Nc2cc(C(F)(F)F)ccc2Cl)cc1.[Cl-] | 7.63%
Cc1ccc2oc(C(=O)NCCC3CCCCO3)c(C)c2c1 (centres unmarked) | -11.5%
CC(=O)c1ccc(NC(=O)CSc2ccc3nnc(-c4ccccn4)n3n2)cc1 | -64.7%
CC1CCN(CCOCCSc2ccc(Cl)cc2)CC1.O=C(O)C(=O)O | -72.1%
COc1cccc(-c2cccc(NC(=O)C3CCN(C4CCOCC4)CC3)c2)c1 | -42%
COc1ccc(OC)c(NC(=O)c2ccc(Cl)cc2)c1 | -5.32%
COC(=O)c1ccccc1NC(=O)CN1CCC(n2nnc3cc(C(F)(F)F)ccc32)CC1 | -6.14%
CCOC(=O)/C=C/C(=O)OCc1csc(CC(=O)Nc2ccccc2C)n1 | -1.99%
CCc1ccc(-c2cc(C)no2)cc1S(=O)(=O)NCCN1CCC(C)CC1 | -7.14%
COc1ccc(S(=O)(=O)Cc2ccc(C(=O)NCCCN(C)c3ccccc3)o2)cc1 | -59.4%
CCc1nn(CC(=O)NCCCN(Cc2ccccc2)C(C)C)c(=O)c2cc3sccc3n12 | -43.8%
Cc1ccc2cc(C3CC(c4ccco4)=NN3S(C)(=O)=O)c(Cl)nc2c1 (centres unmarked) | -15%
COc1ccc(C2C(C#N)=C(C)NC3=C2S(=O)(=O)c2ccccc23)cc1 (centres unmarked) | -38.6%
Cc1ccc(C(=O)N/C(=C\c2cccs2)C(=O)N2CCOCC2)cc1C | -19%
COc1ccc(CC(=O)NCC2CCCN(Cc3ccccc3Cl)C2)cc1 (centres unmarked) | 4.3%
CCN(CC)CCSc1nc2ccc(OC)cc2[nH]1.Cl | -64.7%
CC(C)NC(=O)Cn1nnc(-c2ccc(Cl)cc2)n1 | 4.9%
Cc1cc(NC(=O)CCN2CC(C)OC(C)C2)ccc1Br.Cl (centres unmarked) | -7.73%
Nn1cnc2cc3ccccc3cc2c1=O | 8.16%
COc1cc(NC(=O)CN2C(=O)NC3(CCOc4ccccc43)C2=O)cc(OC)c1 (centres unmarked) | -3.2%
Cc1ccc(S(=O)(=O)N(C)c2ccc(C(=O)N3CCN(Cc4ccc5c(c4)OCO5)CC3)cc2)cc1 | -44.1%
CCn1c(SCc2ccc(Cl)c(Cl)c2)nnc1C(C)NC(=O)c1ccc(OC)cc1 (centres unmarked) | 10%

SMILES | hERG current change (%, negative = inhibition) at 10uM
O=C(Nc1ccccc1Cl)c1cc(S(=O)(=O)N2CCOCC2)cs1 | -9.07%
O.O=C(O)c1cc(=O)c2c(Cl)cc(Cl)cc2[nH]1 | -51.9%
Cc1ccc(C(=O)Nc2ccc(Br)c(C(F)(F)F)c2)cc1 | 4.38%
N=C1C(c2ccc(Br)cc2)=C(O)C2CCc3ccccc3N12 (centres unmarked) | -30.5%
O=C1CN(C(=O)CCN2CCOCC2)C(c2ccccc2)c2cc(Br)ccc2N1 (centres unmarked) | -60.5%
O=C(Cn1cc([N+](=O)[O-])cn1)Nc1ccccn1 | 16.1%
COc1ccc(-c2oc3ncnc(N)c3c2-c2ccccc2)cc1 | 6.52%
Cc1cccc(C)c1NC(=O)CN1CCN(CC(=O)c2cc(C)n(C3CC3)c2C)CC1 | -12.4%
O=[N+]([O-])c1cc(S(=O)(=O)NCCc2ccccn2)ccc1Cl | -21.8%
CCOc1ccc(C(=O)NCC(=O)N2CCC(C)CC2)cc1OCC | 3.68%
Cc1ccc(C)c(NC(=O)C(NCC(C)(C)N2CCOCC2)c2ccccc2)c1 (centres unmarked) | -62.6%
COCc1ccc(CN2CCCC(CCC(=O)NCc3cccc(OC)c3)C2)o1 (centres unmarked) | -23.5%
Cc1cc(S(=O)(=O)N2CCN(c3c(C)cccc3C)CC2)ccc1F | -4.1%
C/C(=N\NC(=O)c1ccccn1)c1ccc(Cl)cc1 | 5.74%
O=C(NCc1ccon1)c1ccc(OC2CCN(CCc3ccccc3)CC2)cc1 | -66.6%
COc1cc(CNCCSc2nnnn2C)cc(Br)c1OCc1ccc(F)cc1.Cl | -43.9%
CCOC(=O)COc1ccc2c(c1)C(=O)CC1(CCN(C(C)=O)CC1)O2 | -19.7%
O=C(NCC(c1ccco1)N1CCc2ccccc21)c1ccccc1Br (centres unmarked) | -29.3%
CN(Cc1nc2ccccc2c(=O)[nH]1)C(=O)COc1ccccc1Cc1ccccc1 | -43.3%
Cc1ccc(OCCn2cnc3c2c(=O)n(C)c(=O)n3C)cc1 | 20%
COCCNC(=O)/C(C#N)=C/c1c(N2CC(C)OC(C)C2)nc2ccccn2c1=O (centres unmarked) | -0.67%
O=C(Nc1ccc(Cl)cc1)Nc1nc(-c2ccccc2)cs1 | 11.3%
